Structures are written as SMILES. Where “and” joins values, the source holds several entries; their conditions need not be identical. Identical values can stand only once. Inconclusive results are not listed. A structure can be active in one record and inactive in another. Calls of active or inactive are those of the source. How the source made its calls, unless noted: active means hit-call score of the fitted dose curve at least 0.9, where 1 is the maximum; inactive means score below 0.9.

Experiment [1] is described as follows: ATG_GAL4_TRANS: Attagene TRANS-FACTORIAL HepG2 Assay for GAL4 (Internal Marker) (AID 2282976; active means hit-call score of the fitted dose curve at least 0.9, where 1 is the maximum). The following applies: HepG2 Attagene TRANS GAL4 internal marker reporter. The method in brief: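 In transfected human HepG2 liver cells dosed 24 h, GAL4 reporter mRNA serves as a baseline marker. Detection by RT-PCR with fluorescent capillary electrophoresis, activity fitted upward relative to DMSO.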

Experiment [2] addresses Estrogen-related receptor gamma (Homo sapiens) (UniProt P62508). Nature of the experiment: ATG_ERRg_TRANS: Attagene TRANS-FACTORIAL HepG2 Assay for human Estrogen-Related Receptor gamma (ERRg) (AID 2282977; active means hit-call score of the fitted dose curve at least 0.9, where 1 is the maximum;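 further: hits increase reporter signal over DMSO so potencies reflect activators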). The settings on record: HepG2 Attagene TRANS reporter, ERRg transactivation. The method in brief:
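Transient HepG2 transfectants, 24 h compound exposure, GAL4-UAS reporter mRNA by RT-PCR/6-FAM labelling/capillary electrophoresis; positive direction vs DMSO.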

In experiment [3] the target is Glucocorticoid receptor (Homo sapiens) (UniProt P04150). In words: ATG_GR_TRANS: Attagene TRANS-FACTORIAL HepG2 Assay for human Glucocorticoid Receptor (GR) (AID 2282978; active means hit-call score of the fitted dose curve at least 0.9, where 1 is the maximum;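 further: activators score as hits since higher reporter transcript over DMSO is fitted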). The following applies: HepG2 Attagene TRANS GR reporter, mRNA transcription. The method in brief: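 Multiplexed TRANS reporter system, HepG2; 24 h exposure; RNA → oligo(dT) RT → reporter-specific PCR → 6-FAM primer extension → HpaI cut → CE fluorescence. Gain-of-signal vs DMSO.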
Sequence of Glucocorticoid receptor (Homo sapiens) (P04150 whole entry, looked up): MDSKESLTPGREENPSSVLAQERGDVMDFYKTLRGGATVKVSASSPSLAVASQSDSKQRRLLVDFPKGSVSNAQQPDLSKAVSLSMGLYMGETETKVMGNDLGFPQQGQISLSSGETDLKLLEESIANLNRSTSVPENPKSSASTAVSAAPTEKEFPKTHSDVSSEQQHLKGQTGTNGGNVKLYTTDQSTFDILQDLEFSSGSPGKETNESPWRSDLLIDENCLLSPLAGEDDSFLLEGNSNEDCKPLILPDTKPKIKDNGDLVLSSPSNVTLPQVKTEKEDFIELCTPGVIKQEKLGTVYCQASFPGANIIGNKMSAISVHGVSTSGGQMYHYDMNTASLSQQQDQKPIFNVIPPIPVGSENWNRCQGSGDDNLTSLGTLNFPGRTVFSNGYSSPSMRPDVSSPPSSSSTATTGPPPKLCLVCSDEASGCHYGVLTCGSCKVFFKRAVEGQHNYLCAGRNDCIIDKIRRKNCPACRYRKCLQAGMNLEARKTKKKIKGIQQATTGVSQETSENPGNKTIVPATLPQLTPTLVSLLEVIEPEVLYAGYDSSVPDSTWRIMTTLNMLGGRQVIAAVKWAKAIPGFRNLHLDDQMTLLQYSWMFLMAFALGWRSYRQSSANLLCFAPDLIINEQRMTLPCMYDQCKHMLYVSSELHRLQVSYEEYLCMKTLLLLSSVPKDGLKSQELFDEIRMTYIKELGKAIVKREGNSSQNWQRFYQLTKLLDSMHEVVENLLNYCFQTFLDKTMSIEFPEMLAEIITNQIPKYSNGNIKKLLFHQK

Experiment [4] addresses Bile acid receptor (Homo sapiens) (UniProt Q96RI1). Nature of the experiment: ATG_FXR_TRANS: Attagene TRANS-FACTORIAL HepG2 Assay for Farnesoid X Receptor (FXR) (AID 2282979; active means hit-call score of the fitted dose curve at least 0.9, where 1 is the maximum;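 further: hits raise reporter mRNA above DMSO so AC50 marks FXR activation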). The settings on record: HepG2 Attagene TRANS FXR-GAL4 reporter transcription. The method in brief:
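Reporter transcripts from transfected HepG2 cells were measured 24 h after dosing, using RT-PCR with capillary electrophoresis of 6-FAM-labelled fragments. The read-out reflects activity of exogenous FXR-Gal4 chimera on GAL4-UAS units, with induction relative to DMSO.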

For experiment [5], the target named is Oxysterols receptor LXR-alpha (Homo sapiens) (UniProt Q13133). In words: ATG_LXRa_TRANS: Attagene TRANS-FACTORIAL HepG2 Assay for human Liver X Receptor alpha (LXRa) (AID 2282980; active means hit-call score of the fitted dose curve at least 0.9, where 1 is the maximum). The following applies: HepG2 Attagene TRANS reporter, LXRa transactivation. The method in brief:
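Chemical-induced reporter mRNA measured by RT-PCR with fluorescent labelling and capillary electrophoresis after 24 h dosing of transiently transfected HepG2 cells expressing exogenous NR-Gal4 chimeras; increases scored against DMSO baseline.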

For experiment [6], the target named is Oxysterols receptor LXR-beta (Homo sapiens) (UniProt P55055). Nature of the experiment: ATG_LXRb_TRANS: Attagene TRANS-FACTORIAL HepG2 Assay for human Liver X Receptor beta (LXRb) (AID 2282981; active means hit-call score of the fitted dose curve at least 0.9, where 1 is the maximum). The settings on record: HepG2 Attagene TRANS GAL4-LXRb reporter, mRNA. The method in brief: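 Gain-of-signal mRNA reporter endpoint, DMSO as negative control. Transiently transfected HepG2 cells carrying the NR-Gal4 chimera and GAL4-UAS reporter units were treated 24 h; transcripts quantified by RT-PCR and capillary electrophoresis fluorescence.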
Sequence of Oxysterols receptor LXR-beta (Homo sapiens) (P55055 whole entry, looked up, the tested form may be a part): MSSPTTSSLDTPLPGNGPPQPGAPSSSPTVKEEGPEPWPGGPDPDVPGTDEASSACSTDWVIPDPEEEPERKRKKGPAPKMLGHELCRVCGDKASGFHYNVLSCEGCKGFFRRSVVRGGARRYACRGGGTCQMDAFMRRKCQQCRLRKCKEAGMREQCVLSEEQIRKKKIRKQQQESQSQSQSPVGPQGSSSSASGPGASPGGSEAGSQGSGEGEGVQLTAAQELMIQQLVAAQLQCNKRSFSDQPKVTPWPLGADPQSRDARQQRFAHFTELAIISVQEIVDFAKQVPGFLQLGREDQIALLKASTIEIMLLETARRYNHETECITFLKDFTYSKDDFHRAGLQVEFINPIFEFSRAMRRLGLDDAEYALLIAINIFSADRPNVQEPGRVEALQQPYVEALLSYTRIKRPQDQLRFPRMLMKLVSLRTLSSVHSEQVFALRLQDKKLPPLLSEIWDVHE

For experiment [7], the target named is Hepatocyte nuclear factor 4-alpha (Homo sapiens) (UniProt P41235). In words: ATG_HNF4a_TRANS: Attagene TRANS-FACTORIAL HepG2 Assay for human Hepatocyte Nuclear Factor 4 alpha (HNF4a) (AID 2282982; active means hit-call score of the fitted dose curve at least 0.9, where 1 is the maximum). The following applies: HepG2 HNF4a transactivation reporter, mRNA readout. The method in brief:
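Gain-of-signal mRNA induction, relative to DMSO vehicle, was read after 24 h compound treatment of HepG2 cells bearing transfected GAL4-UAS reporters. Detection used RT-PCR, 6-FAM primer extension and capillary electrophoresis.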

The nature of experiment [8]: ATG_M_06_TRANS: Attagene TRANS-FACTORIAL HepG2 Assay for M06 Transcription Factor (Internal Marker) (AID 2282983; active means hit-call score of the fitted dose curve at least 0.9, where 1 is the maximum). The following applies: HepG2 Attagene TRANS M06 internal marker reporter. The method in brief: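 Cells: HepG2, transient multi-reporter transfection. Exposure: 24 h. Detection: RT-PCR, 6-FAM labelling, HpaI digestion (2 h, 37 °C), capillary electrophoresis. Baseline: DMSO.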

A short description of experiment [9]: ATG_M_32_TRANS: Attagene TRANS-FACTORIAL HepG2 Assay for M32 Transcription Factor (Internal Marker) (AID 2282984; active means hit-call score of the fitted dose curve at least 0.9, where 1 is the maximum;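 further: transcript level of a background control reporter unit measured by RT-PCR and capillary electrophoresis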). The settings on record: HepG2 Attagene TRANS M32 internal marker reporter. The method in brief: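 Capillary electrophoresis of 6-FAM-labelled reporter fragments gives the signal; data fitted for gain over DMSO negative control. Source: HepG2 cells bearing transient multiple reporter transcription units, 24 h exposure.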

Experiment [10] deals with Nuclear receptor subfamily 4 group A member 2 (Homo sapiens) (UniProt P43354). In words: ATG_NURR1_TRANS: Attagene TRANS-FACTORIAL HepG2 Assay for human Nuclear Receptor Related Protein 1 (NURR1) (AID 2282985; active means hit-call score of the fitted dose curve at least 0.9, where 1 is the maximum). The settings on record: HepG2 Attagene TRANS reporter, mRNA readout. The method in brief:
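HepG2 / transient MRTU transfection / 24 h compound exposure / RT-PCR + CE fluorescence of reporter mRNA / gain-of-signal vs DMSO.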

The target in experiment [11] is Transcriptional activator Myb (Homo sapiens) (UniProt P10242). In words: ATG_Myb_CIS: Attagene CIS-FACTORIAL HepG2 Assay for human Myeloblastosis (Myb) Proto-Oncogene Transcription Factor (AID 2282986). The following applies: HepG2 Attagene CIS-FACTORIAL Myb reporter transcription; actives raise or lower the signal. The method in brief:
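Endogenous transcription factor activity at a Myb-responsive cis element is reported in human liver HepG2 cells after 24 h chemical treatment. Reporter mRNA is detected by RT-PCR and capillary electrophoresis fluorescence, with DMSO as baseline.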

Experiment [12] concerns the target Nuclear respiratory factor 1 (Homo sapiens) (UniProt Q16656). In words: ATG_NRF1_CIS: Attagene CIS-FACTORIAL HepG2 Assay for human Nuclear Respiratory Factor 1 (NRF1) Orphan Gene (AID 2282987). The settings on record: HepG2 NRF1 cis-element reporter, Attagene multiplex; actives raise or lower the signal. The method in brief:
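Human hepatoma HepG2 cells carrying transfected promoter-regulated reporter units were incubated with test chemicals for 24 h. Reporter transcripts were measured by RT-PCR plus capillary electrophoresis, and endpoints derived by bidirectional fitting with DMSO as baseline.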

Experiment [13] deals with Myc proto-oncogene protein (Homo sapiens) (UniProt P01106). In words: ATG_Myc_CIS: Attagene CIS-FACTORIAL HepG2 Assay for human Myelocytomatosis (Myc) Proto-Oncogene Transcription Factor (AID 2282990). The following applies: HepG2, Attagene cis-reporter transcription factor activity; actives raise or lower the signal. The method in brief:
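Fluorescence intensity of reporter-specific cDNA fragments, separated by capillary electrophoresis, gives the signal. Transfected HepG2 cells carrying cis-promoter reporter constructs are incubated with compound for 24 h; DMSO serves as baseline.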

Experiment [14] is described as follows: ATG_NF_kB_CIS: Attagene CIS-FACTORIAL HepG2 Assay for human Nuclear Factor Kappa B (NF-kB) (AID 2282991). The following applies: HepG2 Attagene cis-factorial NF-kB reporter mRNA; actives raise or lower the signal. The method in brief: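 Multiplexed cis-reporter assay in transiently transfected HepG2. 24 h treatment; RNA isolated, RT-PCR, labelled fragments resolved by CE. DMSO baseline.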

Experiment [15] is described as follows: ATG_NRF2_ARE_CIS: Attagene CIS-FACTORIAL HepG2 Assay for human Nuclear Factor Erythroid 2 Related Factor 2 (NFR2) response to Antioxidant Response Elements (ARE) (AID 2282992).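 On AC50: reporter mRNA level measured by RT-PCR and capillary electrophoresis fluorescence.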 The settings on record: HepG2 Attagene ARE/NRF2 reporter, transcription factor activity; actives raise or lower the signal. The method in brief:
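HepG2 cells transiently transfected with multiplexed cis-regulated reporter transcription units measure endogenous transcription factor activity. Reporter mRNA at 24 h is quantified by RT-PCR, fluorescent labelling and capillary electrophoresis, with bidirectional fitting relative to DMSO.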

A short description of experiment [16]: ATG_Oct_MLP_CIS: Attagene CIS-FACTORIAL HepG2 Assay for human Octamer-Binding Transcription Factor (Oct) (AID 2282993). The following applies: HepG2 Attagene cis-factorial Oct reporter, mRNA; actives raise or lower the signal. The method in brief: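 HepG2 cells transiently transfected with cis-promoter-driven multiplexed reporter transcription units, dosed for 24 h. Reporter mRNA quantified by RT-PCR, fluorescent labelling, HpaI digestion and capillary electrophoresis; bidirectional fits versus DMSO baseline.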

The target of experiment [17] is Cellular tumor antigen p53 (Homo sapiens) (UniProt P04637). In words: ATG_p53_CIS: Attagene CIS-FACTORIAL HepG2 Assay for human p53 Transcription Factor (AID 2282994). The settings on record: HepG2 p53 cis-element reporter, Attagene mRNA; actives raise or lower the signal. The method in brief:
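HepG2 cells transiently transfected with multiplexed cis-regulated reporter transcription units read endogenous TF activity. After 24 h compound exposure, reporter mRNA was quantified by RT-PCR, fluorescent labelling, HpaI digestion and capillary electrophoresis; bidirectional fits versus DMSO baseline.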

The nature of experiment [18]: BSK_3C_TissueFactor: BioMAP Diversity Plus: 3C Assay for Tissue Factor Biomarker Activity (AID 2282997). The following applies: BioMAP 3C HUVEC, tissue factor biomarker readout; actives raise or lower the signal. The method in brief: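 Dosing of human umbilical vein endothelial cells preceded a 24 h incubation. Tissue Factor was then read by ELISA, with increases and decreases both scored relative to DMSO controls.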

Experiment [19] can be described thus: BSK_3C_uPAR: BioMAP Diversity Plus: 3C Assay for Urokinase-type plasminogen activator receptor (uPAR) Biomarker Activity (AID 2282998). The following applies: BioMAP 3C HUVEC, uPAR biomarker ELISA; actives raise or lower the signal. The method in brief:
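Human umbilical vein endothelial primary cells were exposed to test chemical for 24 h. Cell-surface uPAR was then quantified by ELISA, and responses were fitted bidirectionally against DMSO as negative control and baseline.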
(In an ELISA, binding on a coated surface is turned into a signal by an enzyme label.)

Experiment [20] in a line: ATG_NFI_CIS: Attagene CIS-FACTORIAL HepG2 Assay for human Nuclear Factor I (NFI) (AID 2282989). The settings on record: HepG2 cis-regulatory reporter, NFI response element transcription; actives raise or lower the signal. The method in brief: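 HepG2 cells transiently transfected with cis-element-driven multiplexed reporter transcription units, dosed for 24 h. Reporter mRNA quantified by RT-PCR, fluorescent labelling, HpaI digestion and capillary electrophoresis; bidirectional fit versus DMSO baseline.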

Sequence of Bile acid receptor (Homo sapiens) (Q96RI1 whole entry, looked up, the tested form may be a part): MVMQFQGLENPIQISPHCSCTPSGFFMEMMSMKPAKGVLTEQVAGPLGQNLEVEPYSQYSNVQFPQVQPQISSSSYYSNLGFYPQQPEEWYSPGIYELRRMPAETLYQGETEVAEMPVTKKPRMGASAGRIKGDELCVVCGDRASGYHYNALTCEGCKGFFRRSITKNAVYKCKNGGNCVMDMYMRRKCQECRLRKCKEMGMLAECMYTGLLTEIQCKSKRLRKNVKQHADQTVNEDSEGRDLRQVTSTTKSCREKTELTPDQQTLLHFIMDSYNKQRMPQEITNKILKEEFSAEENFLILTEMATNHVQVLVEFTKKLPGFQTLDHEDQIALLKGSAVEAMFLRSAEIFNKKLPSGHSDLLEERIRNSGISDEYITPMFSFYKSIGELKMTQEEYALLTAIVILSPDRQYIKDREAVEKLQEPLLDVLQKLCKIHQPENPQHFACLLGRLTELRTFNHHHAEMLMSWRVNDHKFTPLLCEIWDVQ
Sequence of Cellular tumor antigen p53 (Homo sapiens) (P04637 whole entry, looked up): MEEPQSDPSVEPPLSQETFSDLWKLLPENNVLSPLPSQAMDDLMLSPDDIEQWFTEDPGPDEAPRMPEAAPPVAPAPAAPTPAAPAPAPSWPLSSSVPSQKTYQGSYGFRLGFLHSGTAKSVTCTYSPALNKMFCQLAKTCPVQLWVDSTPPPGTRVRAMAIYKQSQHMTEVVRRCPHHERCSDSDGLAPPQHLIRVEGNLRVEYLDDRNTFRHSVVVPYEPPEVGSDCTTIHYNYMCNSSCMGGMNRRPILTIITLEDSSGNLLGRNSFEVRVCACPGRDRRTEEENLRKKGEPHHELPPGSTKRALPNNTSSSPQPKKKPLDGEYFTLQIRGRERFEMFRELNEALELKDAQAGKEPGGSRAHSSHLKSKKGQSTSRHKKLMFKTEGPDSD
Sequence of Nuclear receptor subfamily 4 group A member 2 (Homo sapiens) (P43354 whole entry, looked up): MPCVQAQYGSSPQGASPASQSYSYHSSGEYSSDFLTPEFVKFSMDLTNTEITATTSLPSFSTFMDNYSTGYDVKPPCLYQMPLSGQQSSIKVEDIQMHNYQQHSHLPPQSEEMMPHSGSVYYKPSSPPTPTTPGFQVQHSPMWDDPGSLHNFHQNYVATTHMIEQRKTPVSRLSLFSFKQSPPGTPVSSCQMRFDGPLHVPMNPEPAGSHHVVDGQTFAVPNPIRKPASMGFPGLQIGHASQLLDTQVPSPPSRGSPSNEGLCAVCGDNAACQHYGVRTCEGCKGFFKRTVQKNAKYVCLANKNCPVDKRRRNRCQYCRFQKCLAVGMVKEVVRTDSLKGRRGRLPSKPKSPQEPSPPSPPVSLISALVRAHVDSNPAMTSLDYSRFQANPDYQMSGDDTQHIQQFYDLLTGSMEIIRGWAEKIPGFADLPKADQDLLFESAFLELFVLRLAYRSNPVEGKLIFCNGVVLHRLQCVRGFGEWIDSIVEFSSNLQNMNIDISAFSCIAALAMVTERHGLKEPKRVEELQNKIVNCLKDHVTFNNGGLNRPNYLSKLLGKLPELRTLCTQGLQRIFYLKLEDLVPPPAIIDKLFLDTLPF
Sequence of Nuclear respiratory factor 1 (Homo sapiens) (Q16656 whole entry, looked up): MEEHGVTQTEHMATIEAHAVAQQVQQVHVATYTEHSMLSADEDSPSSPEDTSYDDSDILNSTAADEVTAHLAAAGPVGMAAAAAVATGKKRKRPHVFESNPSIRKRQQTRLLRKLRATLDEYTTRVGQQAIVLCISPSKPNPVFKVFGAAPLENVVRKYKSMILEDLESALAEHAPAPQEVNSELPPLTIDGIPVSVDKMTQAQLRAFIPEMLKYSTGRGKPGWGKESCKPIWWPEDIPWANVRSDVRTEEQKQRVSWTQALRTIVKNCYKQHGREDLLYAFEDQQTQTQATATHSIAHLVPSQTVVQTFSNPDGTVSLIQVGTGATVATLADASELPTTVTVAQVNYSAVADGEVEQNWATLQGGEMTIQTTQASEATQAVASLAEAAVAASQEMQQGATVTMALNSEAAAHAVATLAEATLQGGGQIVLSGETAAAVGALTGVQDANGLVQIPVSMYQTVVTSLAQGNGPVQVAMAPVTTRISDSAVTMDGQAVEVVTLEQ
Sequence of Transcriptional activator Myb (Homo sapiens) (P10242 whole entry, looked up): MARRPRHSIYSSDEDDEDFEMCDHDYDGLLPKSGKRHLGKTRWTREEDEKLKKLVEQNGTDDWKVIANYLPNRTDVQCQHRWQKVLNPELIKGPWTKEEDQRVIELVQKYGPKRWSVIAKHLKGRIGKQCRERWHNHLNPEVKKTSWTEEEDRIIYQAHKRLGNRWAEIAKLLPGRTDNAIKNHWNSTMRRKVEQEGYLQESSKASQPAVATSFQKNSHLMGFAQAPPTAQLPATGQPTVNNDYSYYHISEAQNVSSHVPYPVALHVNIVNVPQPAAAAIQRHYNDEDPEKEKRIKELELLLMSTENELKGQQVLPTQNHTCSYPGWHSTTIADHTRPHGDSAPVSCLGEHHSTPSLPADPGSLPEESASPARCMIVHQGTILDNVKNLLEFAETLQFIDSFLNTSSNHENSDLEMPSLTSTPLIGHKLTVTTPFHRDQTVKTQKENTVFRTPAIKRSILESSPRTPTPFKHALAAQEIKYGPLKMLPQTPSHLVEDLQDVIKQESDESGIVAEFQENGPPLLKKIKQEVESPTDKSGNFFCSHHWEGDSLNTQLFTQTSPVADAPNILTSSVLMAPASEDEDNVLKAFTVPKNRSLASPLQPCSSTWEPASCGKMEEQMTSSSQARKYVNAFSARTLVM
Sequence of Oxysterols receptor LXR-alpha (Homo sapiens) (Q13133 whole entry, looked up, the tested form may be a part): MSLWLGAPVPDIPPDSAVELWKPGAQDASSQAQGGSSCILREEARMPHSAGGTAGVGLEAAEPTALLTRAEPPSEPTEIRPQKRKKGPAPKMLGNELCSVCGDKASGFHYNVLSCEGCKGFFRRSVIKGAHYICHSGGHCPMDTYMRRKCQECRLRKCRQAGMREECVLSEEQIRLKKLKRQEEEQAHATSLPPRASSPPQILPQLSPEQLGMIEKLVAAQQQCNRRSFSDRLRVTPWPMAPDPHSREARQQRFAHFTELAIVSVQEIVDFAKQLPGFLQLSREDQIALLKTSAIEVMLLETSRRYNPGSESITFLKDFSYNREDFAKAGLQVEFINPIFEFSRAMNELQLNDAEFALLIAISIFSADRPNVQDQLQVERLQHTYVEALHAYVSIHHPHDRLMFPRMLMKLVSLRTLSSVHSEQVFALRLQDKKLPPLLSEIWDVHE
Sequence of Myc proto-oncogene protein (Homo sapiens) (P01106 whole entry, looked up, the tested form may be a part): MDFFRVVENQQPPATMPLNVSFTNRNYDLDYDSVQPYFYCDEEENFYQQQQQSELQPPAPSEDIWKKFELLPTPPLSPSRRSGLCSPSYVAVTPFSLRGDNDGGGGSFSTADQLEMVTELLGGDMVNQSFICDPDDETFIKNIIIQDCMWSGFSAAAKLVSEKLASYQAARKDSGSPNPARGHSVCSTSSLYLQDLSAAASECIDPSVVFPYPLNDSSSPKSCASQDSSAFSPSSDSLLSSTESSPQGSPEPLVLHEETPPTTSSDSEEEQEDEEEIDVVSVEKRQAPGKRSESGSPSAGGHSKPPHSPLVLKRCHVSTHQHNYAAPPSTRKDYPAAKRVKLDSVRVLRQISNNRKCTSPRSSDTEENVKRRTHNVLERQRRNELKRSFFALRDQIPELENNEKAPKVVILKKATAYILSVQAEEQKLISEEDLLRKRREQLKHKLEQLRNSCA

One may read the AC50 as the concentration at which the activity in the assay is half-maximal. For the compound `COc1ccc(C(c2ccc(OC)cc2)C(Cl)(Cl)Cl)cc1`, the result in [1], in [2], in experiment [3], in experiment [4], in [5] and in [6] was inactive. Further, the compound was classed as inactive in experiment [7], in experiment [8], in experiment [9], in experiment [10], in [11] and in [12]. The outcome in [13], in [14], in experiment [15], in experiment [16], in experiment [17] and in [18] was inactive. The AC50 in experiment [4] is 26.5 µM (active); in experiment [16] it was 37.6 µM (active); in [19] it was 30.1 µM (active).

Take `CC(C)(C)c1ccc(CSc2cnn(C(C)(C)C)c(=O)c2Cl)cc1`: the result in experiment [1], in experiment [2], in experiment [3], in experiment [5], in experiment [6] and in [7] was inactive. Also, the call in experiment [8], in experiment [9], in experiment [10], in experiment [11], in experiment [20] and in [13] was inactive. Further, the compound was called inactive in experiment [17] and in experiment [18]. Besides, the AC50 is 19.1 µM (active) in [12], 0.0912 µM (active) in experiment [15], 0.024 µM (active) in [16] and 8.48 µM (active) in experiment [19].

Take `C=CCC1=C(C)C(OC(=O)C2C(C=C(C)C)C2(C)C)CC1=O` (configuration not stated): the outcome in experiment [1], in [2], in experiment [3], in experiment [4], in experiment [5] and in experiment [6] was inactive. Moreover, the call in [7], in experiment [8], in experiment [9], in experiment [11], in experiment [12] and in experiment [13] was inactive. The call in experiment [14], in experiment [16] and in experiment [17] was inactive. Further, the AC50 in [4] was 35.7 µM (active) and 35 µM (active) and 27.2 µM (active); in experiment [7] it was 179 µM (active); in experiment [12], 136 µM (active) and 144 µM (active); in experiment [14] it was 43.2 µM (active) and 105 µM (active); in [16] it was 47.5 µM (active) [middle of 5 runs]; in experiment [17], 170 µM (active) and 86.4 µM (active). Besides, the AC50 in [18] was 34 µM (active) [middle of 4 runs]; in experiment [19], 35.3 µM (active) [middle of 4 runs].

The record behind these values is PubChem BioAssay (EPA / NIEHS).
